DT40 TDP1 no CPT = qHTS for Inhibitors of human tyrosyl-DNA phosphodiesterase 1 (TDP1): qHTS in cells in absence of CPT. DT40 Tdp1-/- hTDP1 cells, no CPT, ATP luminescence, 48 h. Potency, µM (top dose mostly 46.2 µM), without a hit: at the top dose activity change, negative = growth inhibition, actives largely listed as inhibitors. 420,000 compounds, 15% hits. AID 686978, 2013; further: nearly all actives have a fitted effect of over 55% in size
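Compound effects on proliferation are scored in DT40 Tdp1-/-;hTDP1 cells in the absence of CPT. ATP levels (CellTiter-Glo luminescence) are recorded after a ≥48 hr, 37 °C incubation.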
PLK1 PBD block = PLK1 (human) polo-box domain binding inhibition; P53350; AID 720504; Potency, µM, inactives show max response, negative = inhibition, usual class: inhibitors; Plk1 PBD binding of FITC phosphopeptide, fluorescence polarization; 360,000 compounds, 2.8% hits; further: series mostly up to about 57 µM; nearly all actives have a fitted effect of over 65% in size
Target sequence (P53350 whole entry, looked up, the tested form may be a part): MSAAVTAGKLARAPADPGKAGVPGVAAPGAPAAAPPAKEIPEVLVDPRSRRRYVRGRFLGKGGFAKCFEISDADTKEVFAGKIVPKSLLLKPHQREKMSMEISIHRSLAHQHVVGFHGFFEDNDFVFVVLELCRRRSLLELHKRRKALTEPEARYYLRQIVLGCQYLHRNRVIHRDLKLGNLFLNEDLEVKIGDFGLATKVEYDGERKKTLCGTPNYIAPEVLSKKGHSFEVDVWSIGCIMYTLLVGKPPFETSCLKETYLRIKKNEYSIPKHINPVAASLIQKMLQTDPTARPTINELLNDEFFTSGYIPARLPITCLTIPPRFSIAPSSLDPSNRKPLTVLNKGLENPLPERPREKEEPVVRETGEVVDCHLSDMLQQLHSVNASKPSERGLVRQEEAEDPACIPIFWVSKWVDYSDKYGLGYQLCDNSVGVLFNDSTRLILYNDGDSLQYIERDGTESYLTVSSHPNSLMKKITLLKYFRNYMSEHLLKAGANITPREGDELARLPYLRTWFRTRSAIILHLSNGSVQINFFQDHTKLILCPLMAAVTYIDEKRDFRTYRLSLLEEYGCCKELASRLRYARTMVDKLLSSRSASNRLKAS
TDP1 block = blocks human tyrosyl-DNA phosphodiesterase 1. Q9NUW8. recombinant TDP1, AlphaScreen DNA substrate cleavage. Potency, µM (titrated, usually from 130 µM), inactives show at the highest dose activity change, negative = inhibition, most hits filed as inhibitors. 350,000 compounds, 0.28% hits. AID 485290; further: nearly all actives have a fitted effect of over 40% in size
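Steps: enzyme plus compound, 15 min RT; add biotin/phosphotyrosine-FITC oligonucleotide (15 nM final), react 5 min; add donor/acceptor beads (10 ug/ml final), 10 min; read AlphaScreen. Tdp1 at 1 nM final.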
TDP1 cell CPT = growth inhibition of DT40 Tdp1-/-;hTDP1 cells with camptothecin (screen for TDP1 inhibitors); AID 686979; chicken DT40 Tdp1-/-;hTDP1 cells + 20 nM CPT, ATP luminescence, 48 h; 420,000 compounds, 12% hits; Potency, µM (top dose mostly 46.2 µM), for the others: at the highest dose activity change, negative = growth inhibition, usual class: inhibitors; further: nearly all actives have a fitted effect of over 55% in size
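Chicken DT40 Tdp1-/- cells complemented with human TDP1, 400 cells/well, exposed to compounds plus 20 nM camptothecin for at least 48 h at 37 C; viability read as ATP content by CellTiter-Glo luminescence.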
GCN5L2 inh = blocks human GCN5L2 histone acetyltransferase | GCN5L2 HAT assay, ThioGlo1 CoA-SH fluorescence | Q92830 | AID 504327 | Potency, µM (doses to about 58.9 µM), inactives show top-dose activity change, negative = inhibition, hits mostly inhibitors | 390,000 compounds, 0.21% hits
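Fluorescence readout, Ex340nm/Em540nm: ThioGlo1 (50uM final) reacts with free CoA thiol released as 20nM GCN5L2 acetylates H3(1-25) peptide (75uM) using acetyl-CoA (70uM). Compound and enzyme sat 15 min beforehand; 20 min room-temperature reaction.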
VDR inh = blocks the human vitamin D receptor; VDR-SRC2-3 peptide fluorescence polarization, 2 h; 400,000 compounds, 0.93% hits; Potency, µM, for inactives: max response, negative = inhibition, actives largely listed as inhibitors
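The screen uses fluorescence polarization to detect compounds that interfere with recruitment of the SRC2-3 coactivator peptide to VDR; plates are read after 2 h at room temperature.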
An asterisk follows results filed as active; ? = inconclusive; nt = not tested or not shown; [ ] = another dose, or the depositor's remark. In the library only some 18% were active in any assay of this set; here they are far more common. The call rests on the fitted dose curve; in most records, active means well fitted curve in the direction sought with a large enough effect; inconclusive means small, poorly fitted or top-dose-only effect, or another doubt; inactive means no such curve, though single readings can be large; an effect the other way counts as inactive or inconclusive. On the % scale 0 is the no-effect control and ±100 the full control effect; potency means the concentration at half of the fitted maximal effect.

SMILES | DT40 TDP1 no CPT | PLK1 PBD block | TDP1 block | TDP1 cell CPT | GCN5L2 inh | VDR inh
C=C1CCN(C(CC(C)C)C(=O)NN2CCOCC2)S(=O)(=O)c2ccccc21 (stereo not given) | nt | nt | 3% | nt | nt | -16%
OCC1(Cc2ccc(Cl)cc2)CCN(CCCc2ccccc2)CC1 | 23µM* | -12% | 2% | ? | -1% | 12%
O=C(C[N+]12CCCc3cccc(c31)CCC2)c1ccccc1 | 10µM* | nt | nt | ? | nt | nt
CC1=C(C(=O)OCCCBr)C(c2ccc3c(c2)OCO3)NC(=O)N1 (stereo not given) | 23µM* | -20% | 6% | 26µM* | -13% | -11%
Cc1cccc(NC(=O)CCNS(=O)(=O)c2ccc3c(c2)CCCC(=O)N3)c1C | nt | nt | -4% | nt | -4% | 8%
O=C(C[n+]1cc(Br)cc2ccccc21)c1ccc(Cl)cc1 | 18µM* | ? | nt | ? | -1% | ?
COCCNC(=O)c1onc(CSc2nc3ccccc3[nH]2)c1C(=O)NCCOC | ? | -4% | nt | -26% | -2% | -5%
COc1cc2cnc(-c3ccccc3)c(C(=O)c3ccc(F)cc3)c2cc1OC | 23µM* | -15% | 1% | 18µM* | -14% | ?
COCCCNc1nc2ccccc2nc1NS(=O)(=O)c1ccc(Cl)cc1 | ? | -24% | nt | ? | 2% | 3%
COc1ccc(C)cc1NC(=O)c1cn(C)c(=O)c2cc(OC)c(OC)cc12 | -20% | nt | 2% | -19% | -9% | 5%
N#Cc1sc2nc3c(c(-c4ccco4)c2c1N)CCCC3 | 23µM* | -7% | -2% | ? | -15% | 3%
CCC(c1nnnn1-c1ccc2c(c1)OCCO2)N1CCN(c2ccc(C(F)(F)F)cc2[N+](=O)[O-])CC1 (stereo not given) | 23µM* | -7% | nt | 15µM* | nt | nt
CC1(C(=O)NS(=O)(=O)c2ccccc2)CCN1C(=O)c1ccc(C2CCCCC2)cc1 (stereo not given) | -2% | -12% | nt | -9% | nt | nt
O=C(Cc1ccc(Br)cc1)Nc1cccc(S(=O)(=O)N2CCOCC2)c1 | -23% | 0% | 0% | -8% | -12% | 6%
Cc1ccc(S(=O)(=O)/N=C(\Nc2cccc(C)c2)Nc2nc(C)cc(C)n2)cc1 | ? | -10% | 0% | -16% | -6% | -6%
O=C(NCCC1CC1(Cl)Cl)Nc1ccccc1 (stereo not given) | -23% | 4% | 1% | 12% | -3% | 13%
CN1CCN(c2ccc(CNS(=O)(=O)c3ccc(F)cc3Cl)cc2)CC1 | ? | 2% | 1% | 18µM* | -3% | 11%
O=C(CNC(=O)c1ccco1)NCc1ccc2c(c1)OCO2 | 4% | -6% | 1% | 1% | 0% | -21%
CCCCn1c(N)c(N(CCC(C)C)C(=O)CN2C(=O)C3CCCCC3C2=O)c(=O)[nH]c1=O (stereo not given) | -4% | 0% | 2% | -22% | -2% | -16%
CCO[C@H]1OC(C(=O)N2CCCCCCC2)=C[C@@H](C2CCCCC2)[C@@H]1CCCO | 13µM* | -8% | 1% | 26µM* | -8% | -15%
CC(NCCN(C)C)C(=O)C12CC3CC(CC(C3)C1)C2 (stereo not given) | -2% | 0% | nt | 4% | -5% | 2%
COc1ccc(-n2c(=O)c(-c3cc(F)cc(F)c3)nc3cnc(N(C)C)nc32)cc1 | -1% | nt | nt | 1% | -3% | -11%
O=C(N/N=C/c1cccc(F)c1)c1c(O)c2ccccc2[nH]c1=O | 2.3µM* | -9% | 8% | 2.3µM* | 2% | -12%
Cc1ccccc1NC(=O)/C=C/c1ccc([N+](=O)[O-])s1 | 0.82µM* | -20% | 3% | 0.92µM* | -7% | -13%
CCOc1cc(CNCCCN2CCOCC2)cc(Br)c1OCc1ccccc1Cl | 4.6µM* | -5% | 6% | 3.7µM* | -4% | -7%
SMILES | DT40 TDP1 no CPT | PLK1 PBD block | TDP1 block | TDP1 cell CPT | GCN5L2 inh | VDR inh
Cc1c(Br)ccc(NC(=O)c2ccccc2[N+](=O)[O-])c1C | ? | -12% | 0% | ? | -2% | 11%
COc1ccccc1NC(=O)c1cc([N+](=O)[O-])ccc1N1CCOCC1 | -29% | 3% | 5% | -11% | -3% | ?
Cc1ccc(NC(=O)c2cnc(N3CCCCC3)c3ccccc23)cc1Cl | ? | nt | -10% | 21µM* | 2% | 8%
COc1cccc(CC(=O)n2nc(N)c3cc4ccc(OC)cc4nc32)c1 | -27% | 5% | 3% | -10% | -4% | -8%
COCCNCc1cc(C)n(-c2cc(S(=O)(=O)N3CCOCC3)ccc2N2CCCC2)c1C | ? | 3% | nt | ? | nt | 5%
C=CCSc1nc2[nH]ncc2c(=O)[nH]1 | 13% | 30µM* | 1% | ? | 0% | -15%
O=[N+]([O-])c1ccccc1/C=N/n1c(C(F)(F)F)n[nH]c1=S | -4% | 27µM* | 3% | 0% | -26% | 10%
C[C@@H]1[C@H](c2ccccc2)OCCS(=O)(=O)N1Cc1ccccc1 | -7% | nt | nt | -7% | nt | nt
CCOc1ccc(CCNC(=O)c2oc(=O)c3ccccc3c2-c2ccc(C)cc2)cc1OCC | ? | nt | 5% | ? | -7% | -9%
c1ccc(CN2CCN(c3nc(NCc4ccco4)c4ccccc4n3)CC2)cc1 | 23µM* | 4% | 4% | ? | -8% | -9%
CC1CC(C)(C)NC(=S)N1CCC(=O)N1CCc2ccccc21 (stereo not given) | ? | -18% | -3% | ? | -1% | -9%
CN1/C(=C\C(=O)CSc2ncn[nH]2)C(C)(C)c2ccccc21 | ? | -5% | 3% | ? | -5% | -5%
Cc1ccc(C)c(N(CC(N)=O)S(C)(=O)=O)c1 | ? | 27µM* | 4% | ? | -20% | ?
CCc1ccc2[nH]c(=O)c(C(c3nnnn3CCOC)N3CCN(c4ccc(F)cc4)CC3)cc2c1 (stereo not given) | ? | -11% | 5% | ? | -7% | -8%
CN(CC(=O)Nc1cccc(F)c1)C(=O)Cn1cnc2c1c(=O)n(C)c(=O)n2C | -2% | -1% | nt | -4% | ? | 6%
C=C1c2ccccc2NC(=S)N1Cc1ccc2c(c1)OCO2 | 4.1µM* | ? | 6% | -27% | -12% | -2%
O=[N+]([O-])c1ccc(COc2cccc(CN3CCCCC3)c2)cc1 | 16µM* | -2% | nt | ? | nt | 9%
COCc1ccc(-c2c(-c3ccsc3)oc(=O)c3cc(OC)c(OC)cc23)cc1 | 21µM* | 4% | -1% | ? | 0% | -9%
